Measurements reported in the supplement of paper PMC6555819.

Tests used:
Test in all cases: PBM binding z-score (relative to random genomic background probes); higher = stronger binding; sequences stand for … in GC…GCGATTGACAGCGTAGAATGAAGG
[1] = tested on: FXR:RXRa (NR concentration 270 nM, RXRa partner concentration 90 nM)
Procedure, shortened: (§1)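 Binding buffer was PBS pH 7.4 with 2% milk, 0.02% Triton X-100, 1 mM DTT, 0.2 mg/mL BSA and 0.4 mg/ml salmon testes DNA. In it, ligand-free nuclear receptor dimers were incubated 1 h on custom Agilent 4×180K protein-binding microarrays carrying double-stranded probes. Antibodies against each partner (one per run) detected binding, and z-scores were calculated against random background probes after regression normalization of scanned fluorescence.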

[2] = tested on: LXRa:RXRa (NR concentration 270 nM, RXRa partner concentration 90 nM)
Procedure, shortened: as §1

[3] = tested on: LXRa homodimer (NR concentration 270 nM)
Procedure, shortened: as §1

[4] = tested on: LXRb:RXRa (NR concentration 270 nM, RXRa partner concentration 90 nM)
Procedure, shortened: as §1

[5] = tested on: LXRb homodimer (NR concentration 270 nM)
Procedure, shortened: as §1

[6] = tested on: PPARa:RXRa (NR concentration 270 nM, RXRa partner concentration 90 nM)
Procedure, shortened: as §1

[7] = tested on: PPARg:RXRa (NR concentration 180 nM, RXRa partner concentration 90 nM)
Procedure, shortened: as §1

[8] = tested on: PPARg:RXRa 270nM:90nM, anti-RXR (NR concentration 270 nM, RXRa partner concentration 90 nM)
Procedure, shortened: as §1

[9] = tested on: PPARg:RXRa 30nM:10nM, anti-RXR (NR concentration 30 nM, RXRa partner concentration 10 nM)
Procedure, shortened: as §1

[10] = tested on: PPARg:RXRa 90nM:30nM, anti-RXR (NR concentration 90 nM, RXRa partner concentration 30 nM)
Procedure, shortened: as §1

[11] = tested on: PPARg:RXRa DBDmut IVT, anti-RXR (DBD mutation: RXRa K156A/R161A, NR concentration 270 nM, RXRa partner concentration 90 nM)
Procedure, shortened: as §1

[12] = tested on: PPARg:RXRa IVT, anti-PPARg (NR concentration 270 nM, RXRa partner concentration 90 nM)
Procedure, shortened: as §1

[13] = tested on: PPARg DBDmut:RXRa IVT, anti-PPARg (DBD mutation: PPARg1 K132A/R137A, NR concentration 270 nM, RXRa partner concentration 90 nM)
Procedure, shortened: as §1

[14] = tested on: PPARg DBDmut IVT, anti-PPARg (DBD mutation: PPARg1 K132A/R137A, NR concentration 270 nM)
Procedure, shortened: as §1

[15] = tested on: PPARg homodimer (NR concentration 180 nM)
Procedure, shortened: as §1

[16] = tested on: PXR:RXRa (NR concentration 270 nM, RXRa partner concentration 90 nM)
Procedure, shortened: as §1

[17] = tested on: PXR homodimer (NR concentration 270 nM)
Procedure, shortened: as §1

[18] = tested on: RARa:RXR (NR concentration 270 nM, RXRa partner concentration 90 nM)
Procedure, shortened: as §1

[19] = tested on: RARa homodimer (NR concentration 270 nM)
Procedure, shortened: as §1

[20] = tested on: RARb:RXRa (NR concentration 270 nM, RXRa partner concentration 90 nM)
Procedure, shortened: as §1

Row | Sequence | PBM binding z-score [1] | PBM binding z-score [2] | PBM binding z-score [3] | PBM binding z-score [4] | PBM binding z-score [5] | PBM binding z-score [6] | PBM binding z-score [7] | PBM binding z-score [8] | PBM binding z-score [9] | PBM binding z-score [10] | PBM binding z-score [11] | PBM binding z-score [12] | PBM binding z-score [13] | PBM binding z-score [14] | PBM binding z-score [15] | PBM binding z-score [16] | PBM binding z-score [17] | PBM binding z-score [18] | PBM binding z-score [19] | PBM binding z-score [20]
1 | CTTCCAAGGTCAGAGAGGTCAGTGAATGCCGAGT | 5.96 | 5.16 | 3.44 | 4.49 | 0.991 | 4.78 | 3.44 | 4.24 | 1.24 | 2.89 | 2.81 | 3.44 | -0.247 | 0.0425 | 3.75 | 5.75 | 11.5 | 4.71 | 1.5 | 5.27
2 | AGAATCAGGTTACCAAAGATCAGGGAAACGCTTG | 0.0425 | 4.27 | -0.14 | 1.12 | 0.162 | 1.69 | 1.24 | 1.19 | 0.411 | 0.466 | 3.77 | 3.08 | 0.88 | 1.06 | 0.0981 | 0.0669 | -0.0157 | 0.359 | -0.131 | 1.08
3 | CGTCAAAGTTCCAGGTAACGTAACAGAAAGCAGC | -0.0989 | -0.25 | -0.161 | 0.0165 | 0.0494 | 0.154 | 0.501 | 0.0886 | -0.125 | 0.0621 | 0.434 | 0.748 | -0.578 | 0.351 | 0.169 | 0.0635 | -0.218 | 0.268 | 0.632 | 0.351
4 | CCTGTTAGTTGACCATAAGGGCAACCGAAGCTCG | 0.874 | 0.297 | 0.378 | 0.396 | 0.499 | 0.707 | 0.162 | 0.397 | 0.0716 | 0.159 | 0.268 | 0.863 | 0.531 | 0.804 | 1.39 | 0.426 | 0.794 | 0.804 | 1.03 | 1.74
5 | CCTACTGGGCCAAGGTCAATGATCAGTCAAAGCA | 2.52 | 2.33 | 0.441 | 2.32 | -0.518 | 3.85 | 4.03 | 4.33 | 2.07 | 3.39 | 3.63 | 4.57 | -0.437 | -1.01 | 1.4 | 2.51 | 0.323 | 2.81 | 0.147 | 3.27
6 | TCTAGTTGGTCACAGGTCACACACTCGAAATGCG | 2.89 | 2.92 | 1.82 | 3.13 | 0.99 | 4.37 | 7.08 | 6.5 | 6.07 | 7.04 | 3.01 | 4.53 | 1.58 | 1.96 | 2.52 | 3.06 | 0.924 | 3.51 | 1.49 | 3.33
7 | TCATTTAGGTAAAGGTGAAAGTCGAACGATATGA | 1.18 | 1.46 | -0.167 | 1.52 | 0.32 | 3.21 | 3.2 | 4.48 | 4.39 | 4.9 | 3.05 | 3.75 | 1.29 | 2.17 | 1.2 | 1.35 | 0.193 | 1.92 | 1.42 | 2.05
